Screening data: PubChem BioAssay, National Center for Advancing Translational Sciences (NCATS)
VACV Venus inh – vaccinia inhibition (Venus reporter); Vaccinia virus Venus reporter expression, fluorescence; Potency, µM (top dose mostly 36.5 µM), inactives show top-dose activity change, negative = inhibition, hits mostly inhibitors; hit rate 0.46% among 330,000; AID 720580; calls by dose curve; tested in A549 cells; further: nearly all actives have a fitted effect of over 30% in size
LASV entry inh – blocks Lassa virus binding to or entry into cells; Lassa virus pseudotype entry inhibition, cell reporter; Potency, µM (titrated, usually from 37.9 µM), for inactives: at the highest dose activity change, negative = inhibition, usual class: inhibitors; hit rate 1.2% among 300,000; calls by dose curve; tested in HEK293 cells; further: nearly all actives have a fitted effect of over 50% in size
VACV mCherry inh – vaccinia inhibition (mCherry reporter). Potency, µM (series often up to 36.5 µM), for inactives: at the highest dose activity change, negative = inhibition, most hits filed as inhibitors. hit rate 0.63% among 310,000. Vaccinia virus mCherry reporter infection, fluorescence. AID 720579; calls by dose curve; tested in A549 cells; further: nearly all actives have a fitted effect of over 35% in size
Marburg entry inh – blocks Marburg virus binding to or entry into cells. Marburg virus pseudotyped entry inhibition, cell reporter. hit rate 1.8% among 300,000. Potency, µM (top dose mostly 37.8 µM), inactives show top-dose activity change, negative = inhibition, most hits filed as inhibitors. AID 540276; calls by dose curve; tested in HEK293 cells
HCV inhibitor – HCV inhibition. Huh7.5.1 HCVcc-Cre infection, luciferase reporter, 44 h. Potency, µM (highest dose often 41.8 µM), for inactives: at the top dose activity change, negative = inhibition, hits mostly inhibitors. hit rate 3.4% among 340,000. AID 651820; active means well fitted inhibition curve with a large enough effect; inconclusive means small, poorly fitted or top-dose-only effect, or another doubt; inactive means no such curve, though single readings can be large or run the other way
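A cell-based infection assay in which seeded cells (1,000 per well) receive test compound after 4 h, are inoculated with HCVcc-Cre at approximately 0.5 moi, and are incubated 44 h before luminescence detection.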
FMDV antiviral – foot and mouth disease virus antiviral activity; hit rate 1.2% among 410,000; Potency, µM (top dose mostly 57.9 µM), inactives show top-dose activity change, negative = inhibition, actives largely listed as inhibitors; FMDV antiviral cell-based qHTS; AID 1159524; calls by dose curve; tested in HEK293T cells; further: read-out not given here; nearly all actives have a fitted effect of over 45% in size
* marks the source's active call; other numbers are inactive results; i = inactive; ? = inconclusive; · = no result shown; [ ] = remark or other dose. This is a sample that favours compounds with a hit; in the whole collection about 5.3% have one here. On the % scale 0 is the no-effect control and ±100 the full control effect; potency means the concentration at half of the fitted maximal effect.

SMILES	VACV Venus inh	LASV entry inh	VACV mCherry inh	Marburg entry inh	HCV inhibitor	FMDV antiviral
Cc1nc([N+](=O)[O-])cn1CC(=O)c1ccc(Br)cc1	-3%	·	-7%	·	2%	-21%
Clc1ccc(OCc2nc(-c3ccccn3)no2)c(Br)c1	-11%	9.2µM*	-7%	?	?	-48%
Cc1cnc(NC(=O)c2sc3ccccc3c2Cl)s1	-7%	?	i	?	-5%	-54%
CN=c1sc2ccccc2n1C[C@@H](O)COCc1ccco1	·	·	·	0%[46.1 µM]	·	·
CC(=O)N1CCCN(C(=O)c2ccc3nc(Cc4ccccc4F)oc3c2)CC1	-10%	4%	i	0%	26%	7%
COc1cc2c(cc1/C=C/[N+](=O)[O-])OCO2	?	?	?	?	-26%	14µM*
CCN(CC)CCCn1c(C)cc2c(c1=O)[C@@H](c1cccc(Cl)c1)C(C#N)=C(N)O2	·	·	·	11µM*	·	·
CCn1c(C(=O)OC)cc2c1ccn2-c1ccc(F)cc1	-6%	-12%	-11%	15%	4.5µM*	-60%
Cc1cccc(-n2nc([N+](=O)[O-])c(=NC3CCN(Cc4ccccc4)CC3)n2O)c1	·	·	·	·	8.9µM*	-22%
COc1ccc(N(C(=O)c2ccco2)C(C(=O)NC2CCCCC2)c2cccs2)cc1OC (configuration not stated)	-11%	?	·	-3%	5%	14%
CCSc1nsc(NC(=O)Nc2cccc(F)c2)n1	?	?	-17%	?	10µM*	?
COc1ccccc1CNC(=O)c1cccnc1	-22%	21%	-22%	-1%	16%	-22%
CC[C@@H](C)[C@@H](C(=O)N1CCN(C(=O)OC(C)(C)C)CC1)n1cc(CCCCNC(=O)OC(C)(C)C)nn1	-3%	·	-2%	·	?	13µM*
COc1ccccc1NC(=O)c1ccc(S(=O)(=O)N2CCCC2)cc1	-16%	·	2%	·	-12%	-17%
COc1cc2[nH]c(=O)n(Cc3ccc(C(=O)N4CCN(c5ccc(Cl)cc5)CC4)cc3)c(=O)c2cc1OC	?	-24%[46.1 µM]	?	?	·	25µM*
COc1ccc(OC)c(CNS(=O)(=O)c2c(C(=O)N3CCC(C)CC3)c(C)n(C)c2C)c1	-3%	13%[46.1 µM]	-11%	·	·	14%
COc1ccccc1-c1nnc(Sc2nc([N+](=O)[O-])nn2C)o1	·	-27%	·	?	10µM*	28µM*
O=C(NCCO)c1cn(C2CCCN(Cc3cccc(C(F)(F)F)c3)C2)nn1 (configuration not stated)	14%	·	-2%	·	·	-14%
Oc1ccc(Nc2nc(-c3ccccc3O)nc3ccccc23)cc1	·	·	·	·	11µM*	0%
CN1/C(=C\C=O)C(C)(C)c2ccccc21	8%	-24%	11%	5%[46.1 µM]	6%	-10%
CC(=O)NC12CC3CC(C1)CC(C(=O)N(C)Cc1cccc(Cl)c1Cl)(C3)C2	-18%	-4%[46.1 µM]	-7%	?	-3%	13%
COc1ccc(-n2nc(C(=O)NCC(=O)Nc3cc(C)ccc3OC)c3ccccc3c2=O)c(OC)c1	0%	6.3µM*	-1%	2%[46.1 µM]	11%	-3%
Cc1[nH]n(C(N)=S)c(=O)c1N=Nc1ccc(Br)cc1	·	·	·	·	-14%	8%
FC(F)(F)c1cccc(N2CCN(c3ncnc4c3nc3n4CCCC3)CC2)c1	-23%[7.34 µM]	-1%[46.1 µM]	-28%[7.34 µM]	·	·	20µM*
COc1ccccc1CNc1ncnc2sc(C(=O)N(C)C(C)C)c(C)c12	-12%	·	-17%	·	·	-11%
SMILES	VACV Venus inh	LASV entry inh	VACV mCherry inh	Marburg entry inh	HCV inhibitor	FMDV antiviral
N#Cc1ncc(-c2ccc3c(c2)OCCOCCOCCOCCO3)nc1C#N	-15%	?	i	?	-9%	40µM*
Nc1ccc2nc(-c3ccc(Cl)cc3)[nH]c2c1	?	·	?	·	-16%	-10%
Cc1ccsc1/C=C/c1ccc2cccc(O)c2n1	·	?	·	?	13µM*	0%
CC(C(=O)NCc1ccc(F)cc1)n1ccc2cc(S(=O)(=O)N3CCCC3)ccc21 (configuration not stated)	-23%	?	-23%	?	11µM*	-20%
Cc1cc2c(c(-c3ccc(Cl)cc3)c1)OC(CNC(=O)CCC(=O)N(C)C)C2 (configuration not stated)	-15%	·	-17%	·	·	-1%
O=C(COC(=O)c1ccccn1)Nc1ccc(S(=O)(=O)N2CCOCC2)cc1	-4%	8%	·	-9%	8%	-4%
Cc1ccc(/C=N/Nc2ccc(C(=O)O)cc2)s1	4%	1.1µM*	-4%	?	5%	6.3µM*
COc1cc2[nH]c(=O)n(Cc3ccc(C(=O)N4CCC(N5CCCCC5)CC4)cc3)c(=O)c2cc1OC	-4%	·	-9%	·	-7%	-9%
N=C1/C(=C\c2coc3ccccc3c2=O)C(=O)N=C2SC(c3ccncc3)=NN12	14%	14%	-9%	-3%[46.1 µM]	?	16µM*
COC(=O)CC1N(S(=O)(=O)c2ccc(C)cc2)c2ccccc2C1(C(=O)OC)C(=O)OC (configuration not stated)	-14%	·	-17%	·	·	-25%
CC(C)Cn1c(N)c(C(=O)COC(=O)/C=C/c2ccccc2)c(=O)n(C)c1=O	-20%	?	?	10µM*	7.1µM*	16µM*
O=C(c1ccc2nc(Cc3ccccc3F)oc2c1)N1CCCC1	-10%	6.3µM*	-22%	?	2%	25%
COc1ccccc1CNc1ccc2c(c1)OC[C@H](CC(C)C)NS2(=O)=O	·	10%[46.1 µM]	·	·	·	·
COC(=O)c1ccc(NC(=O)Cn2c(=O)oc3ccccc32)cc1	5%	-1%[46.1 µM]	2%	?	·	4%
Cc1ccccc1-c1ccc(CN2CCc3nnc(C(NS(C)(=O)=O)C(C)C)n3CC2)cc1 (configuration not stated)	-18%	·	-4%	·	·	-15%
